# From PubChem
# ROS inducer – cancer cell ROS induction; U2OS ROS induction, H2DCF-DA fluorescence; ROS induction (% of piperlongumine), % at 10 µM; 2% of 46,000 active; AID 624156; in the data active = ROS induction above about 79%, passing the limit was not always enough
# A number is an active result; . = inactive. The entries come from a sample that favours hits as a whole.
SMILES,ROS inducer
Cc1cc(C(=O)Nc2cccc3c2O[C@H](CN(C)Cc2ccc(-c4ccccc4)cc2)[C@H](C)CN([C@@H](C)CO)C3=O)n(C)n1,.
C[C@H](CO)N1C[C@H](C)[C@H](CN(C)Cc2ccc(-c3ccccc3)cc2)Oc2ccc(NC(=O)Cc3ccccc3)cc2C1=O,.
Cc1ccc(NS(=O)(=O)c2cc(C(=O)Nc3ccccc3C(=O)N3CCCC3)ccc2Cl)cc1C,.
COc1ccc(CCNC(=O)CCn2c(SCC#N)nc3ccccc3c2=O)cc1OC,.
Cc1ccc(S[C@]2(C(=O)NC3CC3)CC(=O)N(C3CCCCC3)[C@@H]2c2ccc(CO)cc2I)cc1,.
Cc1[nH]c2ccccc2c1SCc1nnc(SCc2ccc(Cl)cc2)n1C,.
COc1ccc(CCN2C(=O)[C@@]3(Cc4ccccc42)c2ccccc2C(=O)N(C2CCCCC2)[C@H]3c2ccc(CO)cc2)cc1,.
CS(=O)(=O)N(CC(=O)Nc1ccc(C(F)(F)F)cc1)c1cccc(Br)c1,.
C[C@H](CO)N1C[C@H](C)[C@@H](CN(C)Cc2ccc(C(=O)O)cc2)Oc2c(NC(=O)C3CCCCC3)cccc2C1=O,.
C[C@H](CO)N1C[C@H](C)[C@H](CN(C)Cc2ccc(Oc3ccccc3)cc2)Oc2c(NC(=O)C3CCCCC3)cccc2C1=O,.
O=C1O[C@@H](c2ccccc2)[C@@H](c2ccccc2)N2[C@@H](c3ccccc3OCCO)[C@]3(C(=O)Nc4ccc(C#CCCO)cc43)[C@@H](C(=O)N3CCCCCCC3)[C@H]12,221
Cc1cc(C(=O)Nc2cccc3c2O[C@H](CN(C)Cc2ccc(-c4ccccc4)cc2)[C@@H](C)CN([C@@H](C)CO)C3=O)n(C)n1,214
Cc1c(C#N)c2nc3ccccc3n2c(=O)/c1=C/Nn1cnnc1,.
C[C@@H]1CN([C@H](C)CO)C(=O)c2cc(NC(=O)Cc3cn(C)c4ccccc34)ccc2O[C@H]1CN(C)Cc1ccc(C(=O)O)cc1,.
C=CC1(C)C[C@H](OC(=O)C(C)CO)[C@H]2C(=C)C(=O)O[C@@H]2C1C(=C)CO (stereo partly specified),134
C=C1C2CCC3C(CCC4[C@]3(C)CCC[C@]4(C)C(=O)O)(C2)C1OC(=O)/C(C)=C\C (stereo partly specified),.
Cc1ccc(NC(=O)Cn2nc(C)c([N+](=O)[O-])c2C)cc1C,169
CCOC(=O)C1=C(CSc2ccc(Cl)cc2)NC(=O)NC1c1cc(C)ccc1C (stereo unspecified),.
COc1ccc(NC(=O)N(C)C[C@H]2Oc3ccc(NC(=O)Nc4ccc(C(F)(F)F)cc4)cc3C(=O)N([C@@H](C)CO)C[C@H]2C)cc1,.
C=CCN1C(=O)NC(=O)/C(=C\c2cn(Cc3ccccc3)c3ccccc23)C1=O,155
CC(=O)OCC(=O)[C@@]12OC3(CCCC3)O[C@@H]1CC1C3CCC4=CC(=O)C=C[C@]4(C)[C@@]3(F)[C@@H](O)C[C@@]12C (stereo partly specified),129
Cc1cc(C(=O)Nc2cccc3c2O[C@@H](CN(C)Cc2ccc(-c4ccccc4)cc2)[C@@H](C)CN([C@H](C)CO)C3=O)n(C)n1,.
COc1ccc([Si](C)(C)[C@H]2[C@H](CCO)O[C@@]3(C(=O)N(Cc4ccc(NC(C)=O)cc4)c4ccccc43)[C@@H]2C)cc1,.
Cc1ccc(S[C@]2(C(=O)NC(C)C)CC(=O)N(C(C)C)[C@@H]2c2ccc(CO)cc2I)cc1,176
O=C(NC1CCCCNC1=O)c1cccnc1Oc1ccc(Cl)cc1 (stereo unspecified),.
SMILES,ROS inducer
COc1ccc(OC)c(S(=O)(=O)N(C)CC(=O)N2CCOCC2)c1,.
Cc1ccc(C(=O)Nc2ccccc2C(=O)N2CCN(c3ccccc3)CC2)cc1S(=O)(=O)N1CCCCC1,144
COc1ccc(CN(C)C[C@@H]2OCCCC[C@@H](C)Oc3ccc(NS(=O)(=O)c4ccc(C)cc4)cc3C(=O)N([C@H](C)CO)C[C@@H]2C)cc1,128
COc1ccc([Si](C)(C)[C@@H]2[C@@H](CCO)O[C@]3(C(=O)N(Cc4ccc(N5CCOC5=O)cc4)c4ccccc43)[C@H]2C)cc1,240
CC1(C)CC(=O)C2=C(C1)Nc1ccccc1N(C(=O)Cc1ccccc1)C2c1ccc(-c2ccccc2[N+](=O)[O-])o1 (stereo unspecified),.
O=C(CCCCCC(=O)Nc1ccccc1O)N/N=C/c1ccccc1C(=O)O,.
Cc1cccc(-c2nnc(SCC(=O)Nc3cc(C(F)(F)F)cc(C(F)(F)F)c3)n2C)c1,.
CCC(C)N1Cc2ccccc2N(CC)C1c1ccccc1F (stereo unspecified),.
COc1cc2c(cc1OC)CN(C(=O)[C@@H]1[C@H]3C(=O)O[C@H](c4ccccc4)[C@H](c4ccccc4)N3[C@H](c3ccccc3OCCO)[C@@]13C(=O)Nc1ccc(C#CC4(O)CCCCCC4)cc13)CC2,87.8
C[C@H]1CN([C@@H](C)CO)C(=O)Cc2cc(NC(=O)c3ccncc3)ccc2O[C@@H]1CN(C)Cc1ccc(C(=O)O)cc1,.
C[C@H](CO)N1C[C@H](C)[C@H](CN(C)Cc2ccc(C(=O)O)cc2)Oc2c(NC(=O)c3ccc(-c4nccs4)cc3)cccc2C1=O,.
CCc1cc2c(cc3c(=O)[nH]ncn32)s1,.
O=C(COc1ccccc1Cl)Nc1cccc(NC(=O)c2ccco2)c1,.
CC(=O)NCCc1nc2cc([N+](=O)[O-])ccc2n1C,.
CC1=C(C(=O)Nc2cccc(Cl)c2C)C(c2ccc(F)cc2)NC(=S)N1 (stereo unspecified),.
COc1ccc(C(=O)NC(CO)(CO)CO)cc1OC,.
CCCOC(=O)COc1ccc2c(=O)c(-c3ccccc3OC)coc2c1,236
CC(Oc1cccc(Cl)c1)C(=O)Nc1ccccc1C(=O)O (stereo unspecified),.
O=[N+]([O-])c1ccc(S(=O)(=O)CC2CSc3nc4ccccc4n32)cc1 (stereo unspecified),.
Cc1cc(C)c2c(n1)sc1c(=O)n(/N=C/c3ccccc3)cnc12,.
COc1cc(C)c(Br)cc1S(=O)(=O)NCc1ccco1,.
[N-]=[N+]=NCc1ccccc1C[C@@]1(C(=O)N2CCCCC2)N=C(c2ccc(OCCCO)cc2)O[C@@H]1c1ccccc1,.
COc1ccc(-c2coc3cc(O)ccc3c2=O)c(OC)c1,.
COC(=O)C1=C(C)Nc2ncnn2C1c1ccc(OCC(=O)N2CCOCC2)c(OC)c1 (stereo unspecified),.
COCCOC(=O)N1C(=O)[C@@]2(c3cc(C#Cc4ccc(OC)cc4)ccc31)[C@H](c1ccc(O)cc1)N1[C@H](c3ccccc3)[C@H](c3ccccc3)OC(=O)[C@H]1[C@@H]2C(=O)NC[C@H](O)c1ccccc1,.
COc1ccc(CN(C)C[C@H]2Oc3ccc(NC(=O)Nc4cccc5ccccc45)cc3CC(=O)N([C@H](C)CO)C[C@H]2C)cc1,.
